24 compounds from PubChem BioAssay AID2099 (Broad Institute, 2009) can be followed below.

The campaign covered roughly 330,000 compounds. About 230 (0.07%) were called active. Many of the other results were omitted from the sample, so actives are more common in it than they were. A number with no mark means an inactive call.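 Rule for the calls: active = more than half of a compound's replicate wells show inhibition beyond 50%, single wells judged on their own value; inconclusive = some, but no more than half, of replicates pass 50% inhibition; inactive = no replicate passes 50% inhibition.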

Sequence of Lysine-specific demethylase 4C (Homo sapiens) (Q9H3R0 1-420 limits assumed): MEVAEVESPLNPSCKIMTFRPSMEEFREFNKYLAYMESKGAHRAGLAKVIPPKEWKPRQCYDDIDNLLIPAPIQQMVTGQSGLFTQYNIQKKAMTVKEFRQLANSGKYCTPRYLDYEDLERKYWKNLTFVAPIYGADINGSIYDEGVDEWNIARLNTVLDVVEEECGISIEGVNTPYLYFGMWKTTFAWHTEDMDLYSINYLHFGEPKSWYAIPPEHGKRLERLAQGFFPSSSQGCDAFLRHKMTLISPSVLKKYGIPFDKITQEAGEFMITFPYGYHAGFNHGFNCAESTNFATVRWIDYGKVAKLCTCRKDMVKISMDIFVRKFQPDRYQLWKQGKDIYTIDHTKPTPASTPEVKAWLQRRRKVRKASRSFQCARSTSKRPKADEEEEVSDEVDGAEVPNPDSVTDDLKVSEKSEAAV

The assay concerns the target Lysine-specific demethylase 4C (Homo sapiens) (UniProt Q9H3R0). Description: inhibitors of GASC-1 histone demethylase, primary screen, biochemical, fluorescence, DELFIA europium (AID 2099).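 Note: signal counts dimethyl H3K9 product captured on neutravidin plate; 0% = median of DMSO wells and 100% = 0.3 times that DMSO median.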 The note with it: GST-JMJD2C(1-420) H3K9me3 demethylation, at 2.35 µM, stronger effect = higher value.
Take `CCCCCOC(=O)C1=C(C)Nc2nnnn2C1c1ccc(OC)c(OC)c1OC` (centres undefined): the inhibition was -7.05%.
The result for `O=c1c2sccc2nc(SCc2cc(=O)n3ccccc3n2)n1-c1ccc(Br)cc1` reads -3.21%.
The result for `Cc1cc(C)n(CCNC(=O)CC2C(=O)NCCN2Cc2ccc(C)o2)n1` (centres undefined) reads -19.8%; that for `O=C(COc1ccc(Cl)cc1Cl)NCCCNC(=O)c1cnccn1`, -5.15%.
The result for `Cc1ccnc(NC(=O)CCNS(=O)(=O)c2ccc(C)c(C)c2)c1` reads 7.52%.
For `O=C(NCN1CCN(CCO)CC1)c1cnccn1`, the inhibition is -26.1%.
With `NS(=O)(=O)c1ccc(NC(=S)NNC(=O)c2cccs2)cc1`, the inhibition is 0.859%.
`O=C1Nc2cc(Cl)c(Cl)cc2N(O)N1c1ccccc1Cl`: the inhibition is -2.09%.
The result for `Cc1cc(C)c(S(=O)(=O)N2CCOCC2)cc1C` reads 8.81%.
The result for `NS(=O)(=O)c1ccc(CNC(=S)NC(=O)c2ccco2)cc1` reads 2.82%; that for `CCCC(=O)N1CCN(c2nnc(-c3ccc(C)cc3)c3ccccc23)CC1`, -13.5%.
With `CCCCn1c(N)c(N(CC(C)C)C(=O)c2cccc(S(=O)(=O)N3CCN(C(C)=O)CC3)c2)c(=O)[nH]c1=O`, the inhibition is -1.72%.
Consider `COc1ccc(NC(=O)CN(C)C(=O)c2cccc(S(=O)(=O)N3CCN(c4ccccc4)CC3)c2)cc1`, for which the inhibition was 38.9%.
As for `CN(CC1CCCO1)S(=O)(=O)c1ccc(C(=O)Nc2ccc([N+](=O)[O-])cc2)cc1` (centres undefined), the inhibition is -19.5%.
The result for `CCc1ccc(N2CC(C(=O)N3CCCCCC3)CC2=O)cc1` (centres undefined) reads 1.98%; that for `Cc1cc(NC(=O)Nc2c[nH]c(=O)[nH]c2=O)ccc1Br`, 53.4% (active); that for `CCC(C(=O)NCCC(C)C)N(Cc1ccccc1Cl)C(=O)c1snc(C(N)=O)c1N` (centres undefined), -1.98%.
As for `COc1cc(NC(=O)c2ccccc2)c(OC)cc1NC(=O)Cc1ccccc1`, the figure is 0.759%; as for `CN(C(=O)CSc1cccc[n+]1[O-])C1CCCCC1`, -11.4%; as for `COc1ccc(CC(NC(C)=O)C(=O)N2CCN(C(=O)Nc3cccc(Cl)c3)CC2)cc1OC` (centres undefined), 3.8%.
As for `O=C(/C=C/c1cccs1)c1cc(Cl)ccc1OC(=O)N1CCOCC1`, the figure is 98.5%; as for `COc1ccc([N+](=O)[O-])cc1NC(=O)CC1SC(=Nc2cccc(C)c2C)N(/N=C(\C)c2ccc(C)cc2)C1=O` (centres undefined), -21.9%; as for `CC(C)CN(C(=O)Cn1c(=O)cnc2ccccc21)C1CCS(=O)(=O)C1` (centres undefined), 2.23%.
On to `CCc1c(C)nc2c(OC)cccc2c1Cl`, for which the inhibition is 8.11%.
